About 79,000 compounds went through this panel and 15% of them were active in at least one assay; those are over-represented in the sample as a whole. A number with no mark means an inactive call. Active and inactive are the calls of the source. Rule as the data show it: active = growth inhibition above about 70%; inactive = the rest.
Tests used:
[1] = NCI Yeast Anticancer Drug Screen. Data for the rad50 strain (AID 155);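 also: 0% = growth of vehicle-only cultures of the same strain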; conditions: S. cerevisiae rad50 strain growth inhibition; at 50.0 µM; active compounds read high
Outline: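 Relative growth inhibition (compound vs vehicle) was measured in yeast with a defined repair-gene alteration.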

[2] = NCI Yeast Anticancer Drug Screen. Data for the mec2-1 strain (AID 157); conditions: S. cerevisiae mec2-1 strain, at 50.0 µM, active compounds read high
Outline: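 Readout is yeast growth inhibition, normalised to vehicle-treated controls, in the mec2-1 strain exposed to compound.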

[3] = NCI Yeast Anticancer Drug Screen. Data for the sgs1 mgt1 strain (AID 161);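 also: 0% = growth of cultures given vehicle only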; conditions: S. cerevisiae sgs1 mgt1 strain, at 50.0 µM, active compounds read high
Outline: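 Growth of a repair-deficient yeast mutant was monitored after compound treatment and expressed as inhibition relative to vehicle-treated cultures.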

[4] = NCI Yeast Anticancer Drug Screen. Data for the cln2 rad14 strain (AID 165);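 also: 0% = growth equal to vehicle treated cultures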; conditions: S. cerevisiae cln2 rad14 strain, at 50.0 µM, active compounds read high
Outline: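 Relative to vehicle controls, growth inhibition of compound-treated cln2 rad14 yeast was recorded.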

[5] = NCI Yeast Anticancer Drug Screen. Data for the bub3 strain (AID 167); conditions: S. cerevisiae bub3 mutant strain, at 50.0 µM, active compounds read high
Outline: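 Screening used yeast with an engineered genetic alteration affecting cell cycle control. Compound-exposed cultures were compared with vehicle cultures, and reduced growth was taken as inhibition.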

[6] = NCI Yeast Anticancer Drug Screen. Data for the mlh1 rad18 strain (AID 175); conditions: S. cerevisiae mlh1 rad18 strain growth inhibition; at 50.0 µM; active compounds read high
Outline: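 Test agents were incubated with a yeast strain of defined genotype (DNA damage repair defect). Inhibition of growth was derived by comparison with vehicle-exposed cultures.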

Row | SMILES | growth inhibition [1] | growth inhibition [2] | growth inhibition [3] | growth inhibition [4] | growth inhibition [5] | growth inhibition [6]
1 | O=c1[nH]c2c(c(=O)[nH]1)SSC2 | -24.4% | -12.8% | -39.4% | -7.7% | -28.4% | -10.1%
2 | O=C(O)c1nccc2c(O)cccc12 | -5.75% | -4.45% | -16.1% | -19.6% | -23.9% | 3.3%
3 | CC1(c2ccc(Cl)cc2)NC(=O)N(CC(=O)Nc2ccccc2)C1=O (stereo not given) | 7.1% | 13.9% | 2.65% | -7.95% | -12.1% | 14.2%
4 | COc1ccc(CCC(C)(O)c2ccccc2)cc1 (stereo not given) | 11.7% | -1.35% | 11.2% | -1.05% | 41.9% | -2.55%
5 | Oc1ccccc1/C=N/c1nc(-c2ccccc2)cs1.[Co].[O-]c1ccccc1/C=N/c1nc(-c2ccccc2)cs1 | 19.2% | 5.9% | 9.8% | 22.4% | 5.35% | 21.2%
6 | NCCCc1c(-c2ccccc2)nc(N)[nH]c1=O | -3.15% | -15% | -35.5% | -28.4% | -58% | -3.05%
7 | CC1OCC2OC(C)OC(C(C3C(=O)CC(C)(C)CC3=O)C3C(=O)CC(C)(C)CC3=O)C2O1 (stereo not given) | 17.4% | 6.3% | 19.2% | -8.3% | 26.2% | 22.8%
8 | CC(C)C1OCC=CCO1 | 7.65% | -6.7% | -13.2% | -9.85% | 13.7% | -3%
9 | NNC(=S)N/N=C/C(Cl)=C(\Cl)C(=O)O | -2.2% | -13.2% | 1.8% | -2% | 0.1% | -1.75%
10 | Oc1c(Cl)cc(Cl)cc1C=Nc1cc(C(F)(F)F)ccc1N1CCc2ccccc2C1 | 53.5% | 0.25% | 50% | 14.4% | 42.8% | 39.6%
11 | COc1ccc(/C=C/C(=O)c2ccc(Cl)s2)cc1 | -18.2% | -4.75% | -5.8% | -34.3% | 20.4% | -4.5%
12 | O=C1C=C(Nc2ccc(Br)cc2)c2ccccc2C1=O | 36.3% | -1.95% | 11.6% | 7.75% | -1.45% | -2.05%
13 | CC(C)(C)Oc1cc(F)c(C(C)(C)C)cc1C(C)(C)C | -4% | -7.4% | -2.4% | 8.75% | 0.05% | 10.7%
14 | Nc1ccc(N(S(=O)(=O)c2ccccc2)S(=O)(=O)c2ccccc2)nc1 | 27.4% | 6.3% | 11.1% | -4.45% | 2.25% | 17.7%
15 | Cn1ccc(=O)c2ccccc21 | 3.1% | -1% | -8.55% | 3.45% | 6.1% | 1.9%
16 | CC(C)=CCCC(C)(O)C1CC=C(C)CC1 (stereo not given) | 0.5% | -18.8% | -2.6% | 3.05% | -13.9% | -7.65%
17 | Cc1nn(C(=O)Cc2ccccc2)c2c1C(c1ccc(O)cc1O)SC(N)=N2 (stereo not given) | -38.9% | -23.1% | -35.5% | 0.8% | -15.6% | -36.5%
18 | OCCOc1ccc2ccccc2c1-c1c(OCCO)ccc2ccccc12 | 98.5% (active) | 95.7% (active) | 98.5% (active) | 97.7% (active) | 98.9% (active) | 98.6% (active)
19 | CCOc1ccc(NC(=O)C2=C(C)NC(C)=C(C(=O)Nc3ccc(OCC)cc3)C2c2ccccc2)cc1 | -22.9% | -7.4% | -20.9% | -17.1% | -16.2% | -18.2%
20 | Clc1cccc(Cl)c1/C=N/N1CCN(/N=C/c2c(Cl)cccc2Cl)CC1 | 18.9% | 10.1% | 17.9% | 6.45% | -4.1% | 0.7%

From PubChem BioAssay (NCI)
